pCIP destab: compounds decreasing mouse p/CIP protein stability; F442A p/CIP-EGFP cells, EGFP fluorescence, 16 h; Q05BA5; decrease of EGFP signal, % at 10 µM; 0.01% of 290,000 active; AID 1984;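 active = EGFP signal decrease of at least 30% at 10 µM or well 3 SD below plate mean, unless failing retest; inactive = the rest, including hits failing retest or dose response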
GRIN3A LBD mod: modulators (binders) of human NR3A ligand-binding domain; NR3A LBD differential scanning fluorimetry, Tm shift; 0% = protein alone, 100% = glycine-bound protein; Tm shift relative to glycine control, % at 25 µM; 2.5% of 340,000 active;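 active = melting temperature shift of at least 10% of the positive control shift, at one fixed dose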
FAS-TE inh: FAS thioesterase (human) inhibition | P49327 | recombinant FAS-TE, OMFH fluorogenic substrate, fluorescence endpoint | inhibition, % at 15 µM | 0.67% of 360,000 active | AID 602261;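 active = compounds whose normalised, plate-corrected inhibition of enzyme fluorescence in the single-dose primary screen is 50% or more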;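 also: 0% = DMSO with enzyme and 100% = substrate without enzyme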
Target sequence (P49327 whole entry, looked up): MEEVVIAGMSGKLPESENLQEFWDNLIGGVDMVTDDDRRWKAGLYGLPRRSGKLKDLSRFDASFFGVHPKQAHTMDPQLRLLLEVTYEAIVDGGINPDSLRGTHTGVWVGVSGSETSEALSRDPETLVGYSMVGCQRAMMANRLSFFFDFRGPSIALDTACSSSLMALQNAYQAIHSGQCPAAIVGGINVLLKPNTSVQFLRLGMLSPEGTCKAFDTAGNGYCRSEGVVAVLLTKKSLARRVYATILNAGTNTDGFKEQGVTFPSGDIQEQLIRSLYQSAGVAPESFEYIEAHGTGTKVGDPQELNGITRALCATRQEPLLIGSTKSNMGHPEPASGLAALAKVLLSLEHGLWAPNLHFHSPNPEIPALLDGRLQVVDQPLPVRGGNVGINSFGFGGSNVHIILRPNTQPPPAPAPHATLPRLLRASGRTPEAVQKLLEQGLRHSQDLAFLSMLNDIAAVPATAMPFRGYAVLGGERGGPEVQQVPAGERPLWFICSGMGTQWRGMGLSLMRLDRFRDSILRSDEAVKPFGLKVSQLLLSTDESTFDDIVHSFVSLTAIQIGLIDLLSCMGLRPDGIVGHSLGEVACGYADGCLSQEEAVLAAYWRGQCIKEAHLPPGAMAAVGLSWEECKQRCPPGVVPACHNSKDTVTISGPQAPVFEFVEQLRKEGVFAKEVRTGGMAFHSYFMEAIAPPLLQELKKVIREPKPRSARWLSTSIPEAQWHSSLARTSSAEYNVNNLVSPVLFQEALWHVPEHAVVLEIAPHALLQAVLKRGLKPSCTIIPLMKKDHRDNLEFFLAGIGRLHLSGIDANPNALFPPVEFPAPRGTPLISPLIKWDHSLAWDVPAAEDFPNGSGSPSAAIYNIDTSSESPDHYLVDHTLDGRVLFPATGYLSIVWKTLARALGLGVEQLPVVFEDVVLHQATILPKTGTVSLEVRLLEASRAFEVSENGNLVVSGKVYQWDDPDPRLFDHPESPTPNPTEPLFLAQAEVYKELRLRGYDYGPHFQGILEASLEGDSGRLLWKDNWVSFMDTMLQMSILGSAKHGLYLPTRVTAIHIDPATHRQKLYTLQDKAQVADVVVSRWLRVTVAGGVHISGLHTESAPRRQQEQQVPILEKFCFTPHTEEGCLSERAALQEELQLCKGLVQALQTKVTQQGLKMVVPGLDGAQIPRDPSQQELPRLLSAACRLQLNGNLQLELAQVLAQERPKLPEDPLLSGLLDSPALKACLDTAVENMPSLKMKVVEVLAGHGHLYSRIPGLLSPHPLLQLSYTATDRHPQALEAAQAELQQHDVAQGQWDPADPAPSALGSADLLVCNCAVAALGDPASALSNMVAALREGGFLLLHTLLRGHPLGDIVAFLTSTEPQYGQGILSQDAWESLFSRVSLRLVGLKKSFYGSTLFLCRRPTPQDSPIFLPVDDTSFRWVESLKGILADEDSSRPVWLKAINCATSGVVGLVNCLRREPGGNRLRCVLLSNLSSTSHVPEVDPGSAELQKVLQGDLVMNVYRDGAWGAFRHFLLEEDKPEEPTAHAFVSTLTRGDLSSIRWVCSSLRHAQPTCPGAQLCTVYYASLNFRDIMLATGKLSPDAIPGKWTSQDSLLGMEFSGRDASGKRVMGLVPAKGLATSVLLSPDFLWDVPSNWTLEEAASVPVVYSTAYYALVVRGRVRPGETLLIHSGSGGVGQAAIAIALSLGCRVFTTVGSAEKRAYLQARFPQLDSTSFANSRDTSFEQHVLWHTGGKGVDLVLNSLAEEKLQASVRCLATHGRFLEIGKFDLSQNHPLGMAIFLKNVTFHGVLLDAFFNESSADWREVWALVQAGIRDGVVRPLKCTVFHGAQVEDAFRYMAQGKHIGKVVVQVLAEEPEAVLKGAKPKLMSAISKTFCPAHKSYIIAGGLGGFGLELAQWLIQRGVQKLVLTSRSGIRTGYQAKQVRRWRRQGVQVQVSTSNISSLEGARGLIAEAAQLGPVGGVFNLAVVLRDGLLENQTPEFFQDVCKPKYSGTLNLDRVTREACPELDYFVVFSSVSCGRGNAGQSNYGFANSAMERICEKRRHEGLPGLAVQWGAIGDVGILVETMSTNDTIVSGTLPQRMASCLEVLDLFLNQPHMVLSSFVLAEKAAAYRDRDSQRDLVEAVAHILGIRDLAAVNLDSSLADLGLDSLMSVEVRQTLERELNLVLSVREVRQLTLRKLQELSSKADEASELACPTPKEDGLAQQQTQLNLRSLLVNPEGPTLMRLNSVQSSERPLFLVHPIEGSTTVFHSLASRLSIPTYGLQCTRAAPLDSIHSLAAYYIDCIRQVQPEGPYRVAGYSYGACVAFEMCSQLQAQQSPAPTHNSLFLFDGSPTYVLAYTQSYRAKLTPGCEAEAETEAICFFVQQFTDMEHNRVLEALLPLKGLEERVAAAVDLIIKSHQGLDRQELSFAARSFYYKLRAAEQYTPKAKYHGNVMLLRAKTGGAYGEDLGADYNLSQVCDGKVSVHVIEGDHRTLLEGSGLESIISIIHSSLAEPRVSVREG
MPTP inh: blocks calcium-induced mitochondrial swelling. 1.4% of 360,000 active. isolated mouse mitochondria, Ca2+ swelling absorbance, 30 min. inhibition, % at 10 µM;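 active = inhibition of 50% or more, scaled per plate between neutral and stimulator controls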;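 also: 0% = DMSO wells given calcium and 100% = 1 mM EGTA wells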
MIN6 prolif: inducers of beta-cell replication in MIN6 cells. proliferation, % at 10 µM. MIN6 cells proliferation, ATPlite luminescence, 48 h; cells starved in 0.2% serum; 100% = growth in 10% serum. 0.29% of 330,000 active;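 active = compounds whose signal lies at least 3.5 SD above the mean of all wells on their plate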;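 also: 0% = DMSO-treated cells in low-serum medium and 100% = 10% serum control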
An asterisk follows results filed as active; . = no result given; ! = not confirmed by another sample. Only some compounds are listed: those with a hit (about 4.1% of all), similar ones and a draw of the others.

SMILES | pCIP destab | GRIN3A LBD mod | FAS-TE inh | MPTP inh | MIN6 prolif
COc1ccc(C(=O)N/N=C/c2ccc(N(C)c3ccccc3)cc2)cc1 | . | 1.1 | 24.5 | 11.8 | -3.4
CCOc1ccc2nc(N3CCOCC3)nc(C)c2c1 | -9.0 | -1.3 | 1.3 | 1.9 | -3.6
Cc1cccc(NC(=O)/C=C/c2ccc([N+](=O)[O-])s2)c1 | -13.2 | 12.4* | -0.2 | 11.8 | .
O=C(/C=C1\SC(=O)N(CC(=O)Nc2ccc(F)cc2)C1=O)Nc1ccc(Cl)cc1 | -0.8 | 27.2* | -4.4 | -1.0 | -3.5
COC(=O)/C=C1\SC(=Nc2ccccc2)NC1=O | -5.7 | -5.5 | -10.3 | 1.5 | -2.4
CCn1c(SCC(=O)Nc2ccc(NC(=O)c3cccs3)cc2)nnc1-c1cccnc1 | -4.9 | 21.3* | -4.5 | -0.2 | -2.0
CCCS(=O)(=O)NC(=O)C1(C)CCCN(C(=O)c2c(OC)cccc2OC)C1 (stereo not given) | . | . | -5.5 | -1.8 | .
Cc1ccc2nc(NC(=O)CCNS(=O)(=O)c3ccc(Br)s3)sc2c1 | 0.9 | 11.1* | 17.2 | 3.1 | -4.9
Cc1nc2ccc(C(=O)N3c4ccccc4N=C(c4ccc5c(c4)OCO5)C3C(=O)NCc3ccccc3)cc2[nH]1 (stereo not given) | . | . | . | 1.2 | .
C=CCc1cccc(CNc2nc3ccccc3n2C(C)C)c1O | 3.7 | 11.3* | 37.5 | 15.4 | -5.2
Cc1ccc(NC(=O)c2cc(-c3cc(Cl)ccc3O)n[nH]2)cc1C | -7.0 | 29.2* | -5.6 | 5.0 | 1.4
CC(=O)N1C=CN(C(C)=O)C(c2cn(C)c3ccccc23)C1c1cn(C)c2ccccc12 (stereo not given) | -4.6 | 13.6* | 4.4 | -2.0 | -2.3
CCOC1=C2CN(S(=O)(=O)c3ccc(C)cc3)[C@H](c3ccccc3)C[C@@H]2N(S(C)(=O)=O)[C@H](c2ccccc2)C1 | . | . | 48.1 | 0.9 | .
CCN1C(=O)[C@H]2[C@@H](c3ccccc3)N3C(=O)N(c4cccc(F)c4)C(=O)[C@@]3(CC(C)C)[C@H]2C1=O | 0.0 | 1.4 | -3.8 | -0.9 | -1.9
COc1ccc(CC(Cc2ccc(OC)c(OC)c2)NC=O)cc1OC | . | . | -8.2 | -1.4 | .
CCOC(=O)[C@]12CCC=C1N(Cc1ccco1)C(=O)[C@H](CC(=O)NCc1cccs1)C2 | . | . | -3.2 | -0.1 | .
COC(=O)[C@]1(Cc2ccccc2)N[C@H](CN(C)S(=O)(=O)c2ccc(C(C)(C)C)cc2)[C@@H]2C(=O)N(C)C(=O)[C@@H]21 | . | 15.4* | 17.8 | 0.9 | 0.8
N#C/C(=C\c1ccc(-c2ccccc2)cc1)c1nc(-c2ccco2)cs1 | 6.8 | 28.0* | 20.5 | 5.5 | -5.5
COc1cc(OC)c(C(=O)Nc2ccc3ccccc3c2)cc1OC | -5.1 | -0.2 | 15.0 | 0.7 | -1.7
O=C(Nc1nnc([C@@H]2C[C@H](O)[C@@H](CO)O2)s1)Nc1ccccc1Oc1ccccc1 | . | . | -6.1 | 0.1 | .
COc1ccc(C(=O)Nc2ccc(S(=O)(=O)N3CCOCC3)cc2)cc1 | . | 27.4* | -1.6 | 1.8 | -3.2
CC(C)N=C(NC#N)SCc1ccccc1F | -2.3 | -0.5 | -5.6 | -0.6 | -2.1
CCN(CC(=O)NCc1ccc(F)cc1)C(=O)COc1ccc2ccccc2c1 | 2.3 | 10.0* | 2.3 | 3.3 | 0.0
CCOC(=O)c1cc(-c2ccccc2C)nn1CC1CC(c2ccc(OC)cc2)=NO1 (stereo not given) | . | -0.2 | 32.8 | 1.5 | -5.4
CCOCCCn1c(=NC(=O)c2cccnc2)c(C(=O)OCC)cc2c(=O)n3ccccc3nc21 | 16.0 | 14.0*! | 31.6 | 0.3 | -1.6
SMILES | pCIP destab | GRIN3A LBD mod | FAS-TE inh | MPTP inh | MIN6 prolif
Cc1cccc(C(=O)O/N=C(\N)c2ccc(Cl)cc2)c1 | 8.5 | 10.5* | 2.9 | 0.3 | -2.9
Oc1ccc(/C=C/c2nc(-c3ccccc3O)n(-c3ccccc3)n2)cc1 | -10.4 | 14.1* | 22.6 | 11.9 | -5.7
Cc1ccc(C)c(OCC(=O)N(C)CC(=O)Nc2ccc(Cl)c(C(F)(F)F)c2)c1 | . | 12.3* | 28.5 | 2.9 | -5.4
Nc1ccc2c(c1)C(=O)c1ccc(Br)cc1-2 | . | 25.7* | 0.3 | 2.5 | .
O=c1/c(=C\c2ccc(O)cc2)sc2n1C(c1ccccc1)C(c1ccccc1)=NN=2 (stereo not given) | -97.7 | 14.6* | 3.9 | -4.9 | -6.0
COc1ccc(N2CCN(C(CNC(=O)C(=O)NCC3CCCO3)c3ccco3)CC2)cc1 (stereo not given) | -2.3 | 10.0* | -3.8 | 29.3 | -1.4
Cc1cc(Cl)ccc1NC(=O)COC(=O)CCNS(=O)(=O)c1ccccc1 | . | -2.1 | 2.5 | -0.7 | -2.5
COc1cc(/C=N/NC(=O)c2cc(-c3cccc(Br)c3)nc3ccccc23)cc(OC)c1O | . | 13.0* | 6.2 | 4.7 | -2.1
CCOC(=O)c1c(C)n(C)c2cc(Br)c(C(=O)OC)cc12 | -1.4 | 1.3 | 1.6 | 1.8 | -0.2
Cn1c(=O)[nH]c(=O)c2c1nc(NCc1ccco1)n2Cc1ccccc1Cl | -0.8 | -0.9 | -3.4 | 0.7 | 0.5
N#Cc1nc(-c2ccc(OCc3ccc(Cl)cc3)cc2)oc1NCCCn1ccnc1 | -4.9 | 16.6* | -57.7 | 0.7 | -0.1
COC(=O)/C=C1\OCc2cccc(C)c21 | . | . | . | 0.5 | .
CC(C)n1c(NCc2ccccc2O)nc2ccccc21 | 20.1 | 2.8 | 3.2 | 0.3 | -0.1
Cc1cccc(/C=N/NC(=O)c2ccc(F)cc2)n1 | -6.4 | 1.4 | -4.7 | -0.8 | -2.0
O=c1oc2ccccc2c(NCc2ccccc2)c1[N+](=O)[O-] | -5.9 | 6.0 | 8.3 | 4.1 | 1.6
Cc1nnc(SCC(=O)Nc2sc3c(c2C(=O)c2ccccc2)CCCC3)s1 | -16.8 | 10.4* | -11.9 | 0.1 | 0.0
S=C(Cc1ccccc1)N1CCOCC1 | . | 0.5 | -3.3 | -0.1 | .
O=C(c1cncc(Br)c1)N1CCc2ccccc2C1 | -5.1 | 14.6* | -8.3 | -0.6 | -0.4
Nc1n[nH]c(=S)n1/N=C1/C(=O)Nc2ccccc21 | -20.1 | 26.3* | -5.5 | -2.6 | .
COc1ccc(-c2cc(C(=O)N/N=C/c3ccc4c(c3)OCO4)c3ccccc3n2)c(OC)c1 | -5.7 | -3.2 | 50.8* | -1.3 | -0.8
CCOc1ccc(N=c2cc(-c3ccc(OC)cc3)oc3ccccc23)cc1 | 2.0 | -1.2 | 28.5 | 37.4 | -5.5
Cc1ccc(O)c(-c2cc(C(=O)Nc3ccc(S(=O)(=O)Nc4nc(C)cc(C)n4)cc3)[nH]n2)c1 | -5.4 | 29.9* | -6.1 | 3.3 | -4.0
Fc1ccccc1-c1ccc(/C=N/Nc2nc3ccccc3[nH]2)o1 | 2.2 | 21.2* | -42.7 | 14.8 | -6.0
CC1CC(C)CN(C(=O)CNC(=O)c2ccc3ccccc3c2)C1 (stereo not given) | -8.0 | 91.7* | -1.0 | -0.1 | -5.4
O=C(/C=C/[C@H]1O[C@@H](n2ccc(=O)[nH]c2=O)[C@H](O)[C@@H]1O)NCc1ccccc1 | . | . | -5.2 | -1.2 | .
Cc1cc(C)c(S(=O)(=O)N2CCN(c3ccc([N+](=O)[O-])c(-n4nc(C)cc4C)c3)CC2)c(C)c1 | -1.6 | 0.3 | 37.3 | -0.8 | -4.7
CC(NC(=O)c1cc(COc2ccccc2)on1)c1nccs1 (stereo not given) | -3.6 | -1.0 | -4.9 | -2.8 | -0.3
COc1cccc(NC(=S)NN2CCN(C)CC2)c1 | -9.7 | 12.2* | -7.6 | -1.6 | -2.8
COc1cc(-c2c(C(=O)c3ccccc3)[nH]c(N)c2C(N)=O)ccc1F | . | . | -12.0 | 1.0 | .
COc1cc(/C=N/NC(=O)c2ccc3nc[nH]c3c2)ccc1O | 6.4 | 26.5* | -7.3 | 1.7 | 0.8
